The full data set covers some 8,800 targets. This sample favours those with a hit. About 0.5% of all pairs of compound and target were hits. Values without a mark were called inactive.
What was measured:
Experiment in all cases: log2 fold change, soluble protein after heating vs DMSO (PISA); higher = thermal stabilisation; K562 lysate, 10 uM; active = over 0.2 and 3.5 SD of the protein, either way, in both replicates (recomputed)
[1] = compound: CN1CC[C@H](c2c(O)cc(O)c3c(=O)cc(-c4ccccc4Cl)oc23)[C@H](O)C1 [alvocidib]
In short: (§1)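 A 30 min treatment with 10 μM compound was applied to crude K562 extract at 1 mg/mL protein in PBS pH 7.4 with 1 mM MgCl2. Heating for 3 min spanned 48°C-58°C, after which aliquots were pooled, adjusted to 0.5% NP-40 at 4°C and spun at 21,000xg for 90 min. TMTpro 16plex LC-MS/MS of the supernatant, with channel sums equalised, gave values recorded as log-two fold change in thermal stability against solvent controls, from duplicates.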

[2] = compound: CN1CCc2c(c3ccccc3n2Cc2ccc(C(=O)NO)cc2)C1 [Tubastatin A]
In short: as §1

[3] = compound: CNC(=O)C1=CC=CC=C1NC2=NC(=NC=C2Cl)NC3=C(C=C(C=C3)N4CCOCC4)OC
In short: as §1

[4] = compound: CNC(=O)c1ccc(Nc2ncc(C(F)(F)F)c(NCc3nccnc3N(C)S(C)(=O)=O)n2)cc1 [defactinib]
In short: as §1

[5] = compound: CNc1nc(-c2ccc3c(N)n[nH]c3c2)cc(N2C[C@@H](C(=O)NC3CCCCC3)CC[C@H]2C)n1
In short: as §1

[6] = compound: COC(=O)N[C@@H](C)CNc1nccc(-c2cn(C(C)C)nc2-c2cc(Cl)cc(NS(C)(=O)=O)c2F)n1 [encorafenib]
In short: as §1

[7] = compound: COC(=O)[C@H](CCSC)NC(=O)C1=C(C=C(C=C1)NC[C@H](CS)N)C2=CC=CC=C2
In short: as §1

[8] = compound: COc1cc(Nc2ncc3c(n2)-c2ccc(Cl)cc2C(c2c(F)cccc2OC)=NC3)ccc1C(=O)O [alisertib]
In short: as §1

[9] = compound: COc1cc2nc(-c3cc(F)ccc3O)nc(N[C@@H]3CNC[C@H]3C(C)(C)O)c2cc1OC
In short: as §1

[10] = compound: COc1cc2ncnc(Nc3ccc(F)c(Cl)c3)c2cc1OCCCN1CCOCC1 [gefitinib]
In short: as §1

[11] = compound: CS(=O)(=O)CCNCc1ccc(-c2ccc3ncnc(Nc4ccc(OCc5cccc(F)c5)c(Cl)c4)c3c2)o1 [lapatinib]
In short: as §1

[12] = compound: CS(=O)(=O)N1CCN(Cc2cc3nc(-c4cccc5[nH]ncc45)nc(N4CCOCC4)c3s2)CC1 [pictilisib]
In short: as §1

[13] = compound: C[C@@H](Oc1cc(-c2cnn(C3CCNCC3)c2)cnc1N)c1c(Cl)ccc(F)c1Cl [crizotinib]
In short: as §1

[14] = compound: C[C@H](C1=CC=C(C=C1)C(=O)NC2=C3C=CNC3=NC=C2)N
In short: as §1

[15] = compound: C[C@H](Nc1ncnc2nc[nH]c12)c1cc2cccc(Cl)c2c(=O)n1-c1ccccc1 [duvelisib]
In short: as §1

[16] = compound: Cc1cc(Nc2cc(CN3CCOCC3)c3nc(C)c(Cc4ccc(Cl)cc4F)n3n2)n[nH]1 [gandotinib]
In short: as §1

[17] = compound: Cc1cc(Nc2cc(N3CCN(C)CC3)nc(Sc3ccc(NC(=O)C4CC4)cc3)n2)n[nH]1 [tozasertib]
In short: as §1

[18] = compound: Cc1ccc(-n2nc(C(C)(C)C)cc2NC(=O)Nc2ccc(OCCN3CCOCC3)c3ccccc23)cc1 [doramapimod]
In short: as §1

[19] = compound: Cc1ccc(NC(=O)c2ccc(CN3CC[C@H](N(C)C)C3)c(C(F)(F)F)c2)cc1Nc1nccc(-c2cncnc2)n1 [bafetinib]
In short: as §1

[20] = compound: Cc1cccc(CC(=O)N2CCc3c2ccc(-c2cn(C)c4ncnc(N)c24)c3F)n1
In short: as §1

UniProt Q9H3Z4, sequence (Q9H3Z4 whole entry, looked up): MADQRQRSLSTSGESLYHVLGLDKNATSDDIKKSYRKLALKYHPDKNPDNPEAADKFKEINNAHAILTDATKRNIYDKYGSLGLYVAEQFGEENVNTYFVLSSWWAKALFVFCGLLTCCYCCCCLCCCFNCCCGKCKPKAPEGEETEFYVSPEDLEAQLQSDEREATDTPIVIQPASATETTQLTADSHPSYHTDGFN
UniProt Q1MSJ5, sequence (Q1MSJ5 whole entry, looked up): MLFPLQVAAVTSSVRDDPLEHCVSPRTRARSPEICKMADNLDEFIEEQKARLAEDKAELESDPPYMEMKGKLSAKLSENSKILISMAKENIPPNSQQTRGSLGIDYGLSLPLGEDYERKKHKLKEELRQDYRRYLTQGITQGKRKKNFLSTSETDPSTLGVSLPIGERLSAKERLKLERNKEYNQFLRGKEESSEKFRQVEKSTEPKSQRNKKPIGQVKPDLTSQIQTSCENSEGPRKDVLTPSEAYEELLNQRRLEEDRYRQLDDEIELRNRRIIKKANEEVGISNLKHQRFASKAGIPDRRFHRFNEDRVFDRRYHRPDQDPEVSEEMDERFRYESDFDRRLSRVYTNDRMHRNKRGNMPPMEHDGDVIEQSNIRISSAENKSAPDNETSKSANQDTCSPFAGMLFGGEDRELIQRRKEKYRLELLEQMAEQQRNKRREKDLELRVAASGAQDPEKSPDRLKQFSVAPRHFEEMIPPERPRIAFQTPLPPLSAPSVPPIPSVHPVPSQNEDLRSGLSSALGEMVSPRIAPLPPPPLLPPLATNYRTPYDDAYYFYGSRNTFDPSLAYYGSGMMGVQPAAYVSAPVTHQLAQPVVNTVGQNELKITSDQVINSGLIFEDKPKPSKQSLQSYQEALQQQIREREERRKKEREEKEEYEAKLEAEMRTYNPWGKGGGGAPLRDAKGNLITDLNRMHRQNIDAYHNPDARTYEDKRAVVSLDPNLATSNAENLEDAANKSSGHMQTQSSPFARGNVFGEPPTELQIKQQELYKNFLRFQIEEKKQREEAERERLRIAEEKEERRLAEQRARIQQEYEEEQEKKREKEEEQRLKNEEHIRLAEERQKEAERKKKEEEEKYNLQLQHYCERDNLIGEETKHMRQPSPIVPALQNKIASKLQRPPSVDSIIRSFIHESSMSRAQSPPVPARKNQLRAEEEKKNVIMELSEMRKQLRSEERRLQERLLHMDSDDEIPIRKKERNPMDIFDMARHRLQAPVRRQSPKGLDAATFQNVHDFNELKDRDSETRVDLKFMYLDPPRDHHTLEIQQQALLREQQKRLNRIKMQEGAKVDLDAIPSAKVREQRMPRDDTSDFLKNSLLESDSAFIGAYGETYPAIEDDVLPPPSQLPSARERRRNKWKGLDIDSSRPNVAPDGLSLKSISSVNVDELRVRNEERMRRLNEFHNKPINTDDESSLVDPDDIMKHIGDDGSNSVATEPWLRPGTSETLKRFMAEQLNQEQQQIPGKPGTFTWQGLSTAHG
UniProt Q8IY22, sequence (Q8IY22 whole entry, looked up): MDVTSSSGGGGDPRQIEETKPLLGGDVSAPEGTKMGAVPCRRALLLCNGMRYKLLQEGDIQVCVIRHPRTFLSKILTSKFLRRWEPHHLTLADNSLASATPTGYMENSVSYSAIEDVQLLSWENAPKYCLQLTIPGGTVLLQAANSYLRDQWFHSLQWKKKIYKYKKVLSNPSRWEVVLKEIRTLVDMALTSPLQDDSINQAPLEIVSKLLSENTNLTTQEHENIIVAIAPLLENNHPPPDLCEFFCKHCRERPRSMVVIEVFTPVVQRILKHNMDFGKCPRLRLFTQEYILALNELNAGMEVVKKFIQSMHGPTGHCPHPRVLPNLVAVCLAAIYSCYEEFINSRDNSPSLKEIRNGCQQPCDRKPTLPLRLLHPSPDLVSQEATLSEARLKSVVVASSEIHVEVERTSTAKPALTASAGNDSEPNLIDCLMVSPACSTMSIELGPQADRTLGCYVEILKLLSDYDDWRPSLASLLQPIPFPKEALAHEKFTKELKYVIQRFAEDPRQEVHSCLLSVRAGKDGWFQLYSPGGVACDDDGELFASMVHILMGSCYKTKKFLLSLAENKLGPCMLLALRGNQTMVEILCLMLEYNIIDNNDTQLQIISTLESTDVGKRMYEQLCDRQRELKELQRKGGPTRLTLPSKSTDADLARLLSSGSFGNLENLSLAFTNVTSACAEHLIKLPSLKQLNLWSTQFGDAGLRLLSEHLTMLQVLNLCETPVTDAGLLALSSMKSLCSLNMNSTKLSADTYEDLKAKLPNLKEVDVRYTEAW
UniProt Q96LJ7, sequence (Q96LJ7 whole entry, looked up): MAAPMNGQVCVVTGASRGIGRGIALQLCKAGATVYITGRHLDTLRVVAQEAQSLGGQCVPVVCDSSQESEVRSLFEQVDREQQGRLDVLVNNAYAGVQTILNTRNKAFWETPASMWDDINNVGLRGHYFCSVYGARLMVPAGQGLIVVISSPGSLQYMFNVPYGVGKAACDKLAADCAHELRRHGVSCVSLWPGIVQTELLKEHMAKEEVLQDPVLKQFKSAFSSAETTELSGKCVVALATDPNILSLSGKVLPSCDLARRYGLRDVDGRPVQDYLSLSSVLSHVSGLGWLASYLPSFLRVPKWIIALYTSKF
UniProt P09543, sequence (P09543 whole entry, looked up): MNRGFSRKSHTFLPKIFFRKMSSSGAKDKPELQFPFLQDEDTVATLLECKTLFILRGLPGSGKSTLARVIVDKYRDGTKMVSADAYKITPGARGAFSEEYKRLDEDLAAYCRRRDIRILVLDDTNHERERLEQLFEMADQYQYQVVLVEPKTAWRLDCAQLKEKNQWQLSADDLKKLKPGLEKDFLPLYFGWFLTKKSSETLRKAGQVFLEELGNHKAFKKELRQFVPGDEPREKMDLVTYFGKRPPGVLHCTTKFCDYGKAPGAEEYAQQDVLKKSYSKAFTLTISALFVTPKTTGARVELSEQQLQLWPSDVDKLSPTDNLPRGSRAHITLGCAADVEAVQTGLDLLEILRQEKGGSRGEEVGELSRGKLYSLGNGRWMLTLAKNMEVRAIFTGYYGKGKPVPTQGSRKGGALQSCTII
UniProt P26374, sequence (P26374 whole entry, looked up): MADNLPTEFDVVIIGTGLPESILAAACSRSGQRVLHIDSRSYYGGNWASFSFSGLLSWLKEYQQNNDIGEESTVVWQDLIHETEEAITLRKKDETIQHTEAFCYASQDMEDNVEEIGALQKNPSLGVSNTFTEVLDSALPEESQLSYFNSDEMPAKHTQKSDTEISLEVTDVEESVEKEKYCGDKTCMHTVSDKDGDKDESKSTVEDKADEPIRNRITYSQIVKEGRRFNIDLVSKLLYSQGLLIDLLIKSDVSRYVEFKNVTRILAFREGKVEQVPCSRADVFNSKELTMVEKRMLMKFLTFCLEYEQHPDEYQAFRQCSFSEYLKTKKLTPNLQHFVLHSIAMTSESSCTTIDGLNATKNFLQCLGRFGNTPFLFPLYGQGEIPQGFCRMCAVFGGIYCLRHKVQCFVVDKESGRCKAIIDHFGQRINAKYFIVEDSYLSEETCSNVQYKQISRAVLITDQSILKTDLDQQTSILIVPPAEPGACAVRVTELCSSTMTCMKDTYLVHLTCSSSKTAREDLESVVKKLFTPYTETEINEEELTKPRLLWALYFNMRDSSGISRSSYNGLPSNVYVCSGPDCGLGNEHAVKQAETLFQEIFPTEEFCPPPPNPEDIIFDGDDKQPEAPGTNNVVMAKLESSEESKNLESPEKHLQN
UniProt P04080, sequence (P04080 whole entry, looked up): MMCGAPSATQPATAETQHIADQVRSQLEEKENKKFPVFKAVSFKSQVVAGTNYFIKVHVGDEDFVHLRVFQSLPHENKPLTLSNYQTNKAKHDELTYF
UniProt Q14203, sequence (Q14203 whole entry, looked up): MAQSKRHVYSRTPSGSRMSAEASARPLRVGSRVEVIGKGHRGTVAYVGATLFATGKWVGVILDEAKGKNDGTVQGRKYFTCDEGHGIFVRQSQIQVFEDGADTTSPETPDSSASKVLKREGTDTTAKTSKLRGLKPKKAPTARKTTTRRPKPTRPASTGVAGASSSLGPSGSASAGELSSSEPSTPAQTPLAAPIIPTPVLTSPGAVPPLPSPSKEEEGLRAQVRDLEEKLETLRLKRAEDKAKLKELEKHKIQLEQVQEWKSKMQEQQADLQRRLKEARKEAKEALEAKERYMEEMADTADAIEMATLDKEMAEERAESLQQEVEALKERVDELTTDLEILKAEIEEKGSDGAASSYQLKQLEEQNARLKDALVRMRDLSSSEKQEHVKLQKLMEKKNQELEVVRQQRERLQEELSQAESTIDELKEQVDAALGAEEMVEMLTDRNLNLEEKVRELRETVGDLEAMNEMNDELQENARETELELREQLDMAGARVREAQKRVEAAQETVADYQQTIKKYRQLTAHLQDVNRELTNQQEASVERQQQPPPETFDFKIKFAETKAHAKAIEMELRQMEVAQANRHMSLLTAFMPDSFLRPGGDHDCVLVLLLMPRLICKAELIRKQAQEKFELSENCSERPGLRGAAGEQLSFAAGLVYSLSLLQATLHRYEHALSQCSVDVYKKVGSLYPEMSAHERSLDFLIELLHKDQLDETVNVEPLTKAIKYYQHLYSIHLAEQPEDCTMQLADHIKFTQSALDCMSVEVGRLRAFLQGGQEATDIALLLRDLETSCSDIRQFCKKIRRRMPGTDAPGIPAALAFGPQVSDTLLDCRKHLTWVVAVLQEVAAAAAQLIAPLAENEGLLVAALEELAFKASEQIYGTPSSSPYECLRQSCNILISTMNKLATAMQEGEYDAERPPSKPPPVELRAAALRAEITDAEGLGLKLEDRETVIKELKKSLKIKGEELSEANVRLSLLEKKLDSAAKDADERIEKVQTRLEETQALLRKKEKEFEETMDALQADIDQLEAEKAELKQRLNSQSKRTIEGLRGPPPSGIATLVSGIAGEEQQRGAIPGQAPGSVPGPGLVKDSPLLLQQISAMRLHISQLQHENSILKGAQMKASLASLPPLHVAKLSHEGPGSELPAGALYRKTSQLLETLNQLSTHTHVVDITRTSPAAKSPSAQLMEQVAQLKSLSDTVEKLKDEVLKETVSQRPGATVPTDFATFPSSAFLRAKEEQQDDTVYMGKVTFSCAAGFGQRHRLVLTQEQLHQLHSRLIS

| Target | log2 fold change [1] | log2 fold change [2] | log2 fold change [3] | log2 fold change [4] | log2 fold change [5] | log2 fold change [6] | log2 fold change [7] | log2 fold change [8] | log2 fold change [9] | log2 fold change [10] | log2 fold change [11] | log2 fold change [12] | log2 fold change [13] | log2 fold change [14] | log2 fold change [15] | log2 fold change [16] | log2 fold change [17] | log2 fold change [18] | log2 fold change [19] | log2 fold change [20] |
| --- | --- | --- | --- | --- | --- | --- | --- | --- | --- | --- | --- | --- | --- | --- | --- | --- | --- | --- | --- | --- |
| DMXL1 (UniProt Q9Y485) | 0.01 | -0.014 | 0.019 | 0.024 | 0.012 | 0.055 | -0.015 | -0.031 | 0.009 | 0.038 | -0.003 | -0.014 | -0.021 | 0.001 | 0.007 | -0.028 | 0.002 | 0.039 | -0.01 | 0.026 |
| CTPS2 (UniProt Q9NRF8) | -0.01 | 0.015 | -0.009 | 0.01 | -0.006 | 0.01 | -0.043 | -0.017 | 0.011 | 0.011 | -0.025 | -0.018 | -0.004 | -0.032 | 0.016 | -0.002 | 0.009 | 0.021 | 0.077 | 0.003 |
| CSNK2A1 (UniProt P68400) | 0.077 | 0.019 | 0.337 (active) | 0.056 | -0.002 | -0.004 | -0.005 | 0.012 | 0.112 | -0.024 | -0.038 | 0.016 | 0.007 | -0.021 | -0.002 | -0.007 | -0.006 | -0.003 | 0.027 | -0.018 |
| DCTN1 (UniProt Q14203) | 0.03 | -0.048 | 0.009 | 0.008 | -0.02 | 0.008 | 0.119 | -0.019 | 0.01 | -0.002 | -0.005 | -0.021 | -0.005 | 0.027 | 0.001 | -0.029 | -0.002 | -0.013 | -0.023 | -0.005 |
| CWC22 (UniProt Q9HCG8) | 0.112 | -0.035 | 0 | -0.026 | -0.036 | 0.046 | 0.093 | -0.065 | -0.058 | -0.028 | 0.059 | -0.027 | -0.051 | 0.46 (active) | 0.011 | -0.207 | 0.072 | -0.019 | -0.088 | -0.109 |
| CSPP1 (UniProt Q1MSJ5) | -0.031 | -0.03 | -0.028 | -0.086 | 0.095 | 0.119 | -0.195 | 0.027 | 0.218 | -0.054 | -0.103 | -0.176 | 0.013 | 0.031 | -0.089 | 0.056 | -0.04 | 0.018 | -0.013 | -0.002 |
| CHML (UniProt P26374) | -0.019 | 0.008 | -0.004 | -0.025 | 0.002 | 0.003 | 0.005 | 0.014 | 0.011 | 0.012 | -0.006 | -0.003 | 0.022 | -0.012 | 0.006 | 0.013 | -0.004 | -0.025 | 0.094 | 0.004 |
| DOCK7 (UniProt Q96N67) | 0.007 | -0.238 | 0.006 | -0.014 | -0.035 | 0.006 | 0.038 | 0.032 | 0.026 | 0.017 | -0.003 | -0.016 | -0.022 | -0.107 | -0.004 | -0.103 | 0.047 | 0.012 | -0.032 | 0.102 |
| CNP (UniProt P09543) | -0.005 | -0.06 | 0.011 | 0.028 | -0.03 | 0.02 | -0.003 | 0.029 | 0 | -0.025 | 0.014 | 0.015 | -0.023 | 0.002 | -0.002 | -0.047 | 0.012 | 0.039 | -0.026 | 0.022 |
| DPH5 isoform 5 (UniProt Q9H2P9) | -0.012 | 0.02 | 0.119 | -0.002 | 0.02 | -0.044 | -0.024 | -0.045 | -0.018 | 0.04 | 0.009 | 0.025 | 0.126 | -0.019 | 0.128 | 0.495 (active) | 0.005 | -0.024 | 0.143 | 0.101 |
| CMIP (UniProt Q8IY22) | 0.002 | -0.161 | 0.001 | 0.061 | -0.015 | 0.078 | 0.025 | -0.012 | -0.016 | 0.007 | 0.002 | -0.013 | -0.001 | 0.046 | -0.035 | -0.062 | 0.017 | -0.094 | -0.064 | 0.002 |
| DNAJC5 (UniProt Q9H3Z4) | -0.216 | 0.062 | 0.019 | 0.011 | 0.054 | 0.016 | -0.057 | -0.119 | 0.019 | -0.039 | -0.021 | 0.075 | 0.007 | -0.377 (active) | -0.041 | 0.161 | -0.054 | 0.023 | -0.144 | 0.334 (active) |
| CUEDC2 (UniProt Q9H467) | 0.054 | 0.036 | 0.03 | 0.055 | 0.078 | 0.006 | -0.026 | -0.019 | -0.009 | 0.019 | 0.018 | -0.119 | 0.001 | 0.528 (active) | -0.009 | -0.026 | -0.055 | 0.022 | -0.073 | -0.082 |
| CSTB (UniProt P04080) | -0.051 | 0.089 | -0.023 | 0.069 | 0.011 | 0.025 | -0.011 | 0.023 | -0.042 | -0.143 | 0.05 | 0.003 | -0.059 | -0.235 | 0.025 | 0.147 | -0.01 | 0.107 | 0.012 | 0.104 |
| DOCK10 (UniProt Q96BY6) | -0.354 | -0.028 | 0.208 | 0.133 | 0.046 | 0.067 | -0.002 | 0.05 | -0.042 | 0.084 | -0.025 | -0.024 | -0.461 | -0.641 (active) | 0.003 | 0.231 | 0 | 0.137 | -0.226 | 0.379 |
| DHRS1 (UniProt Q96LJ7) | -0.057 | 0.02 | 0.188 | -0.238 | -0.012 | 0.164 | -0.102 | 0.059 | 0.028 | -0.075 | -0.138 | -0.089 | -0.014 | -0.037 | 0.406 (active) | 0.099 | -0.281 | -0.015 | 0.056 | 0.092 |
